From PubChem
NLRP3 yeast inh = NALP3 inflammasome inhibitors in reconstituted yeast, primary screen, luminescence, uHTS | inhibition, % at 10 µM | AID 2825, 2010 | hit rate 0.39% among 330,000 | Yeast reconstituted NLRP3/ASC/caspase-1, beta-gal luminescence, 24 h;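 active = inhibition of 50% or more; inactive = inhibition below 50%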;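 also: plate controls were induced DMSO wells for no effect and uninduced yeast grown without galactose for full effect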
tim23-1 inh = growth inhibitors of tim23-1 mutant yeast, primary screen, luminescence, uHTS | S. cerevisiae tim23-1 growth, BacTiter-Glo luminescence, 24 h | inhibition, % at 20 µM | hit rate 1.3% among 330,000;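 active = growth inhibition of the mutant yeast at or above 50%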;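 also: temperature-sensitive mutant grown at 25 °C; plate controls were DMSO-treated mutant yeast for no effect and medium wells lacking yeast for full effect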
tim10-1 inh = growth inhibitors of tim10-1 mutant yeast, primary screen, luminescence, uHTS; S. cerevisiae tim10-1 ts strain growth, BacTiter-Glo, 24 h; inhibition, % at 20 µM; AID 463190, 2010; hit rate 2.2% among 330,000;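 active = inhibition of at least 40%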;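 also: mutant grown at 25 °C; 0% = DMSO wells with yeast and 100% = wells holding no yeast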
TIM10 inh = growth inhibitors of isogenic TIM10 control yeast, primary screen, counter-screen for tim10-1 yeast inhibitor project, luminescence, uHTS; S. cerevisiae TIM10 strain growth, BacTiter-Glo luminescence, 24 h; inhibition, % at 10 µM; hit rate 1.4% among 330,000; AID 463195, 2010;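 active = inhibition of 40% or more at the single tested concentration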;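 also: wild-type TIM10 isogenic control strain grown at permissive 25 °C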
PfHsp90 set2 = growth inhibition of PfHsp90-expressing yeast, primary screen, antimalarial PfHsp90 inhibitor project, S. cerevisiae, BacTiter-Glo luminescence, single point, set 2 | hit rate 0.32% among 310,000 | BacTiter-Glo ATP, 48 h; yeast lacking PDR1 and PDR3 efflux regulators | inhibition, % at 9.4 µM;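 active = every replicate shows inhibition above about 80%, whatever the replicate mean, limit read from the data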;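 also: 0% = DMSO neutral controls and 100% = 20 µM radicicol positive controls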
tim10-1 confirm = growth inhibitors of tim10-1 mutant yeast, confirmation, single concentration, luminescence, S. cerevisiae; shares compounds with tim10-1 inh; S. cerevisiae tim10-1 ts strain growth, BacTiter-Glo, 24 h; inhibition, % at 20 µM; hit rate 56% among 7,400;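 active = inhibition of yeast growth at or above a set limit in either of two repeat tests at 20 µM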;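 also: tim10-1 mutant grown at permissive 25 °C to find synthetic lethal compounds; 0% = DMSO yeast wells and 100% = medium wells without yeast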
tim10 confirm = growth inhibitors of wild-type TIM10 yeast, confirmation, counter-screen for tim10-1 synthetic lethality project, single concentration, luminescence, S. cerevisiae | shares compounds with TIM10 inh | S. cerevisiae tim10 strain growth, BacTiter-Glo luminescence, 24 h | inhibition, % at 10 µM | hit rate 63% among 4,600 | AID 463215, 2010;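 active = inhibition of yeast growth at or above a set limit in either of two replicates at 10 µM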;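 also: this counterscreen used the strain with wild-type TIM10; 0% = yeast with DMSO and 100% = medium wells lacking yeast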
Active calls of the source: *; x = no result given. This is a sample that favours compounds with a hit; in the whole collection about 3.7% have one here.

SMILES	NLRP3 yeast inh	tim23-1 inh	tim10-1 inh	TIM10 inh	PfHsp90 set2	tim10-1 confirm	tim10 confirm
CCN1CCN(C(=O)/C=C/c2c(F)cccc2Cl)CC1	2	-23	-5	-3	-6	x	x
Cc1cccn2cc(CCNS(=O)(=O)c3cccc([N+](=O)[O-])c3)nc12	6	19	-1	13	1	x	x
CCOC(=O)CSc1nnc(-c2ccc(S(=O)(=O)N3CCC(C)CC3)cc2)o1	3	20	30	-3	8	x	x
O=[N+]([O-])c1ccc(C2=NN(CCO)C(=Nc3ccc(OC(F)(F)F)cc3)SC2)cc1	23	48	45*	45*	-7	15	32*
FC(F)Sc1ccc(NC(=S)NC2CCCC2)cc1	10	36	53*	59*	-16	41*	27
Cc1ccc(O)c(-c2cc3ccccc3[nH]2)c1	-2	8	53*	46*	-10	40*	47*
O=C(COC(=O)c1cc([N+](=O)[O-])ccc1NCCO)Nc1cccc(S(=O)(=O)N2CCCC2)c1	11	7	-6	-6	x	x	x
Oc1ccccc1-c1nc(NCCN2CCOCC2)c2ccccc2n1	0	44	52*	50*	2	40*	32*
CCCCOc1ccc(/C=C/C(=O)OCC(=O)N2CC(=O)Nc3ccccc32)cc1OCC	1	10	10	12	15	x	x
CC(C)c1nc(SCC(=O)N2CCCC2)c2c(=O)n(C)c(=O)n(C)c2n1	13	15	-1	-3	-17	x	x
O=C(COC(=O)Cc1c(Cl)cccc1Cl)Nc1ccc2[nH]c(=O)[nH]c2c1	0	-18	-36	-34	x	x	x
CCNC(=O)COc1ccc(OCc2ccccc2)cc1	-35	4	10	-4	-12	x	x
CCOc1ccc(CN(C)Cc2cc(=O)oc3c(C)c(C)ccc23)cc1OC	x	x	x	x	-8	x	x
Nc1nnnn1/N=C/C(Br)=C/c1ccccc1	30	37	46*	55*	-5	48*	53*
CSc1nc(S(=O)(=O)c2ccc(C)cc2)c(Cl)s1	-51	18	18	-25	x	x	x
CN(c1ccccc1C(=O)O)S(C)(=O)=O	7	7	13	2	x	x	x
O=S(=O)(CCN(CCS(=O)(=O)C(F)(F)F)CC1CCCO1)C(F)(F)F (stereo unspecified)	18	35	50*	45*	-15	41*	26
C=CCn1cccc(C(=O)Nc2ccc(SC)cc2)c1=O	30	39	28	5	-5	x	x
Cc1cccn2c(=O)cc(COC(=O)C(C)Oc3ccccc3)nc12 (stereo unspecified)	11	5	-45	-28	-30	x	x
CC(NC(=O)C(Cc1ccccc1)NC(=O)c1ccccc1)C(=O)O (stereo unspecified)	-4	-1	-4	-5	-14	x	x
Cc1cccc(C(=O)NC(=S)Nc2ccc(Cc3ccncc3)cc2)c1	7	30	48*	46*	10	31*	34*
O=C(Nc1scc(-c2ccccc2)c1C(=O)O)c1ccccc1Cl	5	17	8	-13	34	x	x
O=C1NC(=Nc2ccccc2Cl)S/C1=C\c1cccc([N+](=O)[O-])c1O	5	34	31	14	-177	x	x
CCOC(=O)CSCC(=O)N1N=C(c2cccs2)CC1c1ccc(F)cc1 (stereo unspecified)	6	42	47*	41*	-15	34*	-11
Cc1ccc(C(OCC(O)CNCc2ccc(F)cc2)c2ccccc2)cc1 (stereo unspecified)	33	40	64*	68*	1	74*	61*
SMILES	NLRP3 yeast inh	tim23-1 inh	tim10-1 inh	TIM10 inh	PfHsp90 set2	tim10-1 confirm	tim10 confirm
CC(C)(C)n1[nH]c2c3c(ccc2c1=O)C(=O)c1ccccc1C3=O	21	28	45*	65*	x	40*	57*
CCCCC(CC)C(=O)Nc1ncc([N+](=O)[O-])s1 (stereo unspecified)	6	45	61*	49*	-1	62*	24
S=C(NCCc1ccccc1)Nc1ccccc1Cl	30	41	26	2	8	x	x
CC(C)[C@@H]1CC[C@@H](C)c2c(-c3ccccc3)n[nH]c21	31	47	40*	46*	6	21	49*
CCc1cc2c(SCC(=O)NC3CC3)ncnc2s1	24	6	-15	-2	19	x	x
COC(=O)c1ccc(NC(=S)NC(=O)C2CCC2)cc1	21	50	35	22	6	x	x
Nc1nn2cc(-c3ccccc3)nc2c2ccccc12	47	30	56*	56*	x	53*	49*
c1ccc(-c2c(-c3ccccc3)n(Cc3ccco3)c3ncnc(NCCCn4ccnc4)c23)cc1	6	-31	40*	45*	104*	38*	11
CC1Cc2ccccc2N1C(=S)NC(=O)c1ccc(Cl)cc1Cl (stereo unspecified)	30	45	44*	50*	-5	46*	-7
Cc1cc(NC(=O)C2CC2)ncc1NC(=O)C12CC3CC(CC(C3)C1)C2	16	48	54*	48*	30	40*	-21
Cn1c2ccccc2c2c(C(=O)N3CCN(c4ccccn4)CC3)cn(C3CCCC3)c(=O)c21	8	27	40*	47*	-11	18	41*
C=CCN(C(=O)c1oc2c(Cl)cc(C)cc2c1C)C1CCS(=O)(=O)C1 (stereo unspecified)	24	28	30	-1	6	x	x
CCC1CCCCN1S(=O)(=O)c1ccc(C(=O)N(CCCN(C)C)c2nc3cc4c(cc3s2)OCO4)cc1 (stereo unspecified)	10	35	46*	50*	-9	34*	33*
C=CCn1c(O)c(N=NC(=S)Nc2ccccc2F)c2ccccc21	12	14	47*	46*	-125	44*	29
Cc1cccc(-c2oc3ccccc3c2-c2ccc3c(c2)OCO3)c1	x	x	x	x	4	x	x
C=CCNC(=O)COC(=O)c1cccnc1Nc1ccccc1F	17	28	27	-4	7	x	x
